Assay results as given in ChEMBL document CHEMBL4513216, “Probing the Open Global Health Chemical Diversity Library for Multistage-Active Starting Points for Next-Generation Antimalarials” (ACS Infect Dis, 2020).
The campaign covered roughly 69,000 compounds. About 8,600 (12%) showed an effect of 50% or more. The sample as a whole holds a higher share of strong results than the screen did.

test system: Plasmodium berghei; experiment: Screen against P. berghei liver stage (PbLuc), transformed with Luciferase, at 10uM; type: functional, HepG2; settings: tested at 10 uM

First: CCN1CC2(CC1=O)CN(C(=O)NC(C)C)CCN(S(C)(=O)=O)C2 (stereo unspecified)
Second: CC(C)CS(=O)(=O)CC(=O)NC1CCCCNC1=O (stereo unspecified)
The INHIBITION of the first is higher: 21.6% for the first, -79.1% for the second.

First: O=S(=O)(c1ccc(F)cc1)N1CCCC(c2nccs2)C1 (stereo unspecified)
Second: Cc1ccc(CC2COCCN(S(=O)(=O)c3ccccc3)C2)nc1 (stereo unspecified)
The INHIBITION of the first is higher: 13.5% for the first, 1.62% for the second.

Compared with CC(=O)NCc1nccnc1C1CCN(C(=O)c2cc[nH]n2)CC1, CN(C)Cc1nc(C(=O)N2CCCC(COc3ccc(F)cc3)C2)cs1 (stereo unspecified) is higher in INHIBITION: -19.7% for the first, 15.7% for the second.

Going from Cc1cnc(N2CCC3(CC2)CC3CNC(=O)C2CCC2)nc1 (stereo unspecified) to Cc1cnc(N2CCC3(CC2)CC3C(=O)NCC2CC2)nc1 (stereo unspecified), the INHIBITION falls from 50.7% to 16.9%.

Going from Cc1cnc(N2CCC3(CC2)CC3CNC(=O)N(C)C)nc1 (stereo unspecified) to CC[C@H]1CN(C(=O)c2cnc(N3CCN(C)CC3)nc2C)CC[C@@]1(C)O, the INHIBITION falls from 7.24% to 1.93%.

First: CC(C)(C)CC(=O)NS(=O)(=O)c1ccc(F)cc1C(F)(F)F
Second: CC(C)c1nn(C)c(N(C)C)c1CNC1CCc2cc(F)ccc21 (stereo unspecified)
The INHIBITION of the first is higher: -15.5% for the first, -25.3% for the second.

Compared with Cc1nn(C)c(C)c1C1CCCN1Cc1nc2ccccc2c(=O)[nH]1 (stereo unspecified), CCN1CCCC1CNCc1cc2ccccc2[nH]c1=O (stereo unspecified) is lower in INHIBITION: -33.7% for the first, -61.5% for the second.

Compared with O=c1[nH]c(COc2cccc(F)c2)nc2c1CCNC2, O=c1[nH]c(COc2ccccc2Cl)nc2c1CCNC2 is lower in INHIBITION: 15.8% for the first, 2.15% for the second.

First: O=c1[nH]c(NCc2cccc(-c3ccccc3)c2)nc2c1CCNC2
Second: O=c1[nH]c(NCc2cccc(OC(F)F)c2)nc2c1CCNC2
The INHIBITION of the first is lower: 21.9% for the first, 88% for the second.

Compared with COc1cc(CNc2nc3c(c(=O)[nH]2)CCNC3)cc(OC)c1OC, CC(C)(C)c1ccc(OCc2nc3c(c(=O)[nH]2)CCNC3)cc1 is lower in INHIBITION: 57.8% for the first, -13.3% for the second.

Going from CCC=C(C)C(=O)N1CSCC1C(=O)NC1=NCCS1 (stereo unspecified) to CC(C)n1ncc2cc(NC(=O)N3CCSCC3)cnc21, the INHIBITION rises from 7.58% to 11.2%.

Compared with C[C@@H]1CN(C2CCN(Cc3cnc(-c4cccs4)nc3)CC2)C[C@H](C)O1, OC1CCN(C2CCN(Cc3cnc(-c4cccs4)nc3)CC2)CC1 is lower in INHIBITION: 63.7% for the first, 25.1% for the second.

Going from CC(C1CCN(Cc2cnc(-c3cccs3)nc2)CC1)N(C)C (stereo unspecified) to Cc1nc(CN(C)C)cc(N2CCCC(COc3ccc(F)cc3)C2)n1 (stereo unspecified), the INHIBITION rises from 18.8% to 79.5%.

First: O=C(Cc1csc(-c2ccco2)n1)N1CCN(c2ccccc2O)CC1
Second: O=C(c1ccccc1)N1CC2(CCNC2)OCc2ccccc21 (stereo unspecified)
The INHIBITION of the first is lower: -44.3% for the first, -0.621% for the second.

First: CC(=O)N1CCOCC(Cc2ccc3c(ccn3C(C)=O)c2)C1 (stereo unspecified)
Second: CC(=O)N1CCC(Cc2cccc(-c3c(C)noc3C)n2)C1 (stereo unspecified)
The INHIBITION of the first is higher: 12.59% for the first, 8.53% for the second.

Going from Cc1ccc(OCC2CCCN(c3cc(C(N)=O)ccn3)C2)cc1 (stereo unspecified) to COc1cccc(OCC2CCCN(c3cc(C(N)=O)ccn3)C2)c1 (stereo unspecified), the INHIBITION rises from 26.5% to 40.7%.

First: CN(C)Cc1ccc(C(=O)N2CCCC(COc3ccc(F)cc3)C2)o1 (stereo unspecified)
Second: CCc1nnsc1C(=O)N1CCCC(COc2ccc(F)cc2)C1 (stereo unspecified)
The INHIBITION of the first is higher: 63% for the first, 26.4% for the second.

First: COc1ccc(OCC2CCCN(c3nc(CO)cs3)C2)cc1 (stereo unspecified)
Second: OCc1csc(N2CCCC(COc3cccc(F)c3)C2)n1 (stereo unspecified)
The INHIBITION of the first is lower: -3.43% for the first, 39.9% for the second.

Compared with Cc1nc(N)cc(N2CCCC(COc3cccc(F)c3)C2)n1 (stereo unspecified), Nc1cc(N2CCCC(COc3ccc(F)cc3)C2)nc(N)n1 (stereo unspecified) is higher in INHIBITION: 73.8% for the first, 79.5% for the second.

Compared with Cc1ccccc1OCC1CCCN(c2cc(N)nc(N)n2)C1 (stereo unspecified), CCNC(=O)c1ccnc(N2CCCC(COc3ccccc3C)C2)c1 (stereo unspecified) is lower in INHIBITION: 73.8% for the first, 30.9% for the second.

Going from COCC(=O)N1CCCC(COc2ccccc2C)C1 (stereo unspecified) to Nc1cc(N2CCCC(COc3ccc(F)cc3)C2)ncn1 (stereo unspecified), the INHIBITION rises from -4.37% to 23.7%.

Going from Cc1cnc(N2Cc3nccn3CC(Cn3ncccc3=O)C2)nc1 (stereo unspecified) to O=C(c1cnc(-c2ccccn2)s1)N1CCCC1Cn1cccn1 (stereo unspecified), the INHIBITION falls from 38.2% to -9.19%.

Compared with CCN1CC(C(=O)NCCc2csc(-c3ccncc3)n2)CC1=O (stereo unspecified), CC(CNC(=O)CCc1ccccn1)c1ccsc1 (stereo unspecified) is higher in INHIBITION: -2.92% for the first, 22.2% for the second.

Going from Nc1nc(N2CCCC(COc3ccc(F)cc3)C2)c2nc[nH]c2n1 (stereo unspecified) to CCN1CCCC1CNCc1cc2cc(OC)ccc2[nH]c1=O (stereo unspecified), the INHIBITION rises from 33.7% to 72.2%.

First: OC(COCc1ccccc1Cl)CN1CCC(c2ccn[nH]2)CC1 (stereo unspecified)
Second: COc1ccc2[nH]c(=O)c(CN(C)CCN3CCCC3)cc2c1
The INHIBITION of the first is lower: 48.2% for the first, 63.9% for the second.

First: COc1cccc(CN2CC3(CCNCC3)CCC2=O)c1OC
Second: COc1ccc(CN2CC3(CCNCC3)CCC2=O)c(F)c1F
The INHIBITION of the first is higher: 24.2% for the first, 22.9% for the second.

Going from Cc1ccc(CN2CC3(CCNCC3)CCC2=O)c(F)c1F to COc1ccc2cc(CN(C)CCN3CCCCC3=O)c(=O)[nH]c2c1, the INHIBITION falls from 71.1% to -15.1%.

First: c1ccc(NC[C@@H]2CCC[C@@H]3CN(c4ncccn4)C[C@@H]32)nc1
Second: O=C(N1CCOCC1)N1CCc2ncnc(Oc3cccnc3)c2CC1
The INHIBITION of the first is higher: 48.4% for the first, 0.734% for the second.

Going from CC(=O)N1CCc2nnc(C3CCCN3CC3CCCCC3)n2CC1 (stereo unspecified) to CCN1CCCC1CNC(=O)CCSc1ccc2c(c1)OCCO2 (stereo unspecified), the INHIBITION rises from -5.71% to 38.5%.

Compared with CC(C)C(O)CNC(=O)CCCc1ccccn1 (stereo unspecified), CC(CNC(=O)CCCc1ccccn1)c1ccsc1 (stereo unspecified) is higher in INHIBITION: 15.5% for the first, 60.2% for the second.

First: Cc1nc(C)c(C)c(NCCSc2ccccn2)n1
Second: Cc1nc(NCCSc2ccccn2)c2c(C)noc2n1
The INHIBITION of the first is higher: 60.2% for the first, 13.5% for the second.

Compared with Cc1nc(N(C)C)nc(NCCc2ccccn2)c1C, COc1ccc2[nH]c(=O)c(CN(C)C(C)c3ccccn3)cc2c1 (stereo unspecified) is higher in INHIBITION: -43.6% for the first, -3.55% for the second.

Compared with CC(C)CN1C[C@@H]2CN(C(=O)[C@H]3CCCO3)C[C@@H]2C1=O, CCN1CCCC1CNCc1cc2cc3c(cc2[nH]c1=O)OCCO3 (stereo unspecified) is higher in INHIBITION: 17.4% for the first, 58.2% for the second.

Compared with CSc1ccc2cc(CN(C)CCc3cn[nH]c3)c(=O)[nH]c2c1, COc1ccc2cc(CN(C)CCc3cn[nH]c3)c(=O)[nH]c2c1 is higher in INHIBITION: 20.8% for the first, 36.5% for the second.

Going from CCN1CCCC1CNCc1cc2cc(C)c(C)cc2[nH]c1=O (stereo unspecified) to CCN1CCCC1CNCc1cc2cc(OC)c(OC)cc2[nH]c1=O (stereo unspecified), the INHIBITION rises from -29.9% to 18.3%.

CCOc1ccc2[nH]c(=O)c(CN(C)CCc3cn[nH]c3)cc2c1 was tested, and the INHIBITION was 54.4%.
